The values below come from ChEMBL document CHEMBL3988442, “University of Dundee, Small-Polar-MMV Screening Library” (2021).

The structures appear in SMILES notation. For part of these data: Measured potencies and affinities stand elsewhere.

Holding throughout (set-up): scale not given: direction of the effect not stated beside the values
Assay [1] deals with Protein translocase subunit SecA (Escherichia coli (strain K12)) (UniProt P10408). The assay is described as follows: Assay to Identify E. coli SecA ATPase Inhibitors. The format is functional. The following applies: 30 µM.
Assay [2] concerns the target T1, Ubiquitin-activating enzyme e1, putative (Leishmania donovani (strain BPK282A1)) (UniProt E9BSI1).
T1 sequence (whole entry): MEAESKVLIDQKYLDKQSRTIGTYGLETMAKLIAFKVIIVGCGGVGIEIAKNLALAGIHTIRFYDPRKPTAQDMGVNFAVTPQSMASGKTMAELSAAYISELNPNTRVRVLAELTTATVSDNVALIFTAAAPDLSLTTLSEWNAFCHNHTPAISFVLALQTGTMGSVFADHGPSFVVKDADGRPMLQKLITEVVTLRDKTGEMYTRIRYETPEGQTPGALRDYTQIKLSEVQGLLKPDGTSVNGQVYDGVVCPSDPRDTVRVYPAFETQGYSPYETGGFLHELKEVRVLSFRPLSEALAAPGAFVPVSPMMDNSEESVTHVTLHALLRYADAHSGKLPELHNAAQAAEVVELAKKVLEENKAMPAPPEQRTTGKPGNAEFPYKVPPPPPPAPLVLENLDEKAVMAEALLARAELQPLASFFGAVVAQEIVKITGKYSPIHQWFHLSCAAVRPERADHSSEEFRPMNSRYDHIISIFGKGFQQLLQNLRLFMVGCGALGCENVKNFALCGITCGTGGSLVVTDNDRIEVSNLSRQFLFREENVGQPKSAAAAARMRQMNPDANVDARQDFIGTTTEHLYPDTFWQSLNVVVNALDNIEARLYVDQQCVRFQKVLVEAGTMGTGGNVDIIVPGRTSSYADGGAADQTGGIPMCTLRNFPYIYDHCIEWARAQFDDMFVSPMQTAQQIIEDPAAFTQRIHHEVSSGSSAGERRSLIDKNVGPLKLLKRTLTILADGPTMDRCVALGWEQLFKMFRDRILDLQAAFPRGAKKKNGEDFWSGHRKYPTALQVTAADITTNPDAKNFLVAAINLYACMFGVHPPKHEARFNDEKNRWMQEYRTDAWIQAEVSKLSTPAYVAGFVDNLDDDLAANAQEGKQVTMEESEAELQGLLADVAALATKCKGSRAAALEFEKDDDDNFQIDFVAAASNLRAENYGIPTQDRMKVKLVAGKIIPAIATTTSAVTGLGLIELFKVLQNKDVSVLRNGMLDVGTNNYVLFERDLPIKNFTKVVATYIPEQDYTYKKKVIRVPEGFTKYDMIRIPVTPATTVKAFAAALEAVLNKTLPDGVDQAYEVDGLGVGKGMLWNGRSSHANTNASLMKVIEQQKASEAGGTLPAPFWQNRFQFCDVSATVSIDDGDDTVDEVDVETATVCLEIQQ
The assay is described as follows: Leishmania donovani Ubiquitin Activating Enzyme (LdE1). The format is functional. The following applies: 30 µM.

Assay [3] has as its target T2, Aspartate--tRNA(Asp/Asn) ligase (Mycobacterium tuberculosis (strain ATCC 25618 / H37Rv)) (UniProt P9WFW3). Also: in the data most compounds retested in dose-response had high values.
T2 sequence (whole entry): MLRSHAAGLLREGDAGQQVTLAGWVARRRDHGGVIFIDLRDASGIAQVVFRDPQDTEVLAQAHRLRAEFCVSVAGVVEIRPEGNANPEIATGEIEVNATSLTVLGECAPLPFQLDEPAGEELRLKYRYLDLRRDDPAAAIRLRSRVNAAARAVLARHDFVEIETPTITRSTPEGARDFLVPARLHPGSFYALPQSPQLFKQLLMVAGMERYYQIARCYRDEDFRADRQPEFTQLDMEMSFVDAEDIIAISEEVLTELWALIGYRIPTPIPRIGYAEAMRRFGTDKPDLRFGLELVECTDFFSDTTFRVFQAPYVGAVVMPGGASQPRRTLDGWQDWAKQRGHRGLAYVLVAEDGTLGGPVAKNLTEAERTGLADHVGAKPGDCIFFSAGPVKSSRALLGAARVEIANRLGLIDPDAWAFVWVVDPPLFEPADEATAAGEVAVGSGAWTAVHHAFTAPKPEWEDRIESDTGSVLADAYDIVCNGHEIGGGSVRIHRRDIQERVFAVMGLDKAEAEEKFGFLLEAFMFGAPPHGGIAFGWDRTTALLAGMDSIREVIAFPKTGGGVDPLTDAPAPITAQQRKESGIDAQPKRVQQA
The assay is described as follows: Assay for Asp RNA synthetase-1 from Mycobacterium tuberculosis. The format is functional. The following applies: 30 µM.

Assay [4] deals with Sialic acid-binding Ig-like lectin 9 (Homo sapiens) (UniProt Q9Y336). Put plainly: Hs-Siglec9 ALPHAscreen SOP 20170721. The following applies: 10 µM. (Bead proximity is the source of the signal in Alpha formats.)
A further assay has as its system Trypanosoma cruzi. The assay is described as follows: Trypanosoma cruzi phosphomannomutase and mannose-1-phosphate guanylyltransferase assay. The conditions noted are these: 10 µM. The format is functional.
Assay [5] deals with T3, Arginase-2, mitochondrial (Homo sapiens) (UniProt P78540).
T3 sequence (whole entry): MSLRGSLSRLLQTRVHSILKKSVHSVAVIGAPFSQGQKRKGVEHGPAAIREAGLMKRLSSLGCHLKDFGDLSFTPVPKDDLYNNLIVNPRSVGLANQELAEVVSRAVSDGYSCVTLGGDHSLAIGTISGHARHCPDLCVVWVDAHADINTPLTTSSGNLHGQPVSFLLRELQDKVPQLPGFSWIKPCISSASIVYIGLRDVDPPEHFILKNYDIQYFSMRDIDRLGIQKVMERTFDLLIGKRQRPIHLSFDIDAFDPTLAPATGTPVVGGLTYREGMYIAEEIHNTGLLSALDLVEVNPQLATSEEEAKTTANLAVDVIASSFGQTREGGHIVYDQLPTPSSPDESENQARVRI
Put plainly: in vitro enzyme assay to detect the production of urea directly proportional to the activity of Arginase II. Also: in the data most compounds retested in dose-response had high values. The format is functional. The following applies: 33.3 µM.

Assay [6] concerns the target T4, Proteasome subunit beta (Trypanosoma cruzi) (UniProt O96673).
T4 sequence (whole entry): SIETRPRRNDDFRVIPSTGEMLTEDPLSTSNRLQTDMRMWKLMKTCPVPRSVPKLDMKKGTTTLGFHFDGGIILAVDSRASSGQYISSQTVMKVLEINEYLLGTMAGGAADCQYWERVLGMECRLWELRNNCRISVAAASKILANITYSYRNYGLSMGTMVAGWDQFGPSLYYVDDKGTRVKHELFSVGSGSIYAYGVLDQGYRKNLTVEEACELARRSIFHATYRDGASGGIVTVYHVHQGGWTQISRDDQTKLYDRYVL
The assay is described as follows: Trypanosoma cruzi proteasome chymotrypsin-like activity (TcProtChymo) assay. Also: in the data most compounds retested in dose-response had high values. The following applies: 9.37 µM. The assay is classed as functional.

The species named for the next assay is Homo sapiens. The assay is described as follows: To identify inhibition of the IFN signalling (Jak-Stat) pathway via expression of an eGFP reporter gene under the control of an IFN-stimulated response element (ISRE) containing MxA promoter. The following applies: 30 µM. The assay is classed as functional. (A reporter such as luciferase makes a cellular process visible.)

Assay [7] addresses Shiga toxin 2 (Escherichia coli O157:H7) (UniProt P09385+P09386). Put plainly: E. coli 0.157:H7 Shiga Toxin SOP - stx2 screening assay. The format is functional. The conditions noted are these: 30 µM.
Assay [8] deals with T5, Tyrosyl-tRNA synthetase, putative (Trypanosoma cruzi (strain CL Brener)) (UniProt Q4DSP6).
T5 sequence (whole entry): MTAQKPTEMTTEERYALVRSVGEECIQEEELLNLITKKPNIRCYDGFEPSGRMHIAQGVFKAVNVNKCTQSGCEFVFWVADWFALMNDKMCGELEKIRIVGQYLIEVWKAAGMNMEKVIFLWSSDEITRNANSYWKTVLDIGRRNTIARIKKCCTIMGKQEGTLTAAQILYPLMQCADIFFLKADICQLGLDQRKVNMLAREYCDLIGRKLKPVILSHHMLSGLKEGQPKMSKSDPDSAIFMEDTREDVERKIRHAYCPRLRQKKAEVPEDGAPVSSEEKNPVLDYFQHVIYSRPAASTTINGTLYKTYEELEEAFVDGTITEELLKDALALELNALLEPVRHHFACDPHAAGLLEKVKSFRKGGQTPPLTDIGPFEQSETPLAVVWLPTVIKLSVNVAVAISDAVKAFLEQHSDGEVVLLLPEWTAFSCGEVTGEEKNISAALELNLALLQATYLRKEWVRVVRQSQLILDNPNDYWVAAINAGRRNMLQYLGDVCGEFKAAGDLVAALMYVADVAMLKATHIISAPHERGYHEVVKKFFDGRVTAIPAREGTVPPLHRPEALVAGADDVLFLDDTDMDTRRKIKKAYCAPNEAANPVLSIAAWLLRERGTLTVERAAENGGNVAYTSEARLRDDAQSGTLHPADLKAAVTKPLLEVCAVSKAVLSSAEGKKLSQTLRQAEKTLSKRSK
The assay is described as follows: Trypanosoma cruzi tyrosyl tRNA synthetase (TcYRS) _High Tyrosine SOP. Also: in the data most compounds retested in dose-response had high values. The format is functional. The following applies: 30 µM.

Assay [9] has as its target T5, Tyrosyl-tRNA synthetase, putative (Trypanosoma cruzi (strain CL Brener)). The assay is described as follows: Trypanosoma cruzi tyrosyl tRNA synthetase (TcYRS) SOP. The conditions noted are these: 30 µM. The assay is classed as functional.
Assay [10] has as its target Chromo domain-containing protein 1 (Saccharomyces cerevisiae (strain ATCC 204508 / S288c) (Baker's yeast)) (UniProt P32657). Put plainly: ScCHD-1 Enzyme Inhibition Assay. Also: in the data most compounds retested in dose-response had high values. The assay is classed as functional. The following applies: 30 µM.

Chromo domain-containing protein 1 (Saccharomyces cerevisiae (strain ATCC 204508 / S288c) (Baker's yeast)), sequence (P32657 whole entry, the tested form may be a part): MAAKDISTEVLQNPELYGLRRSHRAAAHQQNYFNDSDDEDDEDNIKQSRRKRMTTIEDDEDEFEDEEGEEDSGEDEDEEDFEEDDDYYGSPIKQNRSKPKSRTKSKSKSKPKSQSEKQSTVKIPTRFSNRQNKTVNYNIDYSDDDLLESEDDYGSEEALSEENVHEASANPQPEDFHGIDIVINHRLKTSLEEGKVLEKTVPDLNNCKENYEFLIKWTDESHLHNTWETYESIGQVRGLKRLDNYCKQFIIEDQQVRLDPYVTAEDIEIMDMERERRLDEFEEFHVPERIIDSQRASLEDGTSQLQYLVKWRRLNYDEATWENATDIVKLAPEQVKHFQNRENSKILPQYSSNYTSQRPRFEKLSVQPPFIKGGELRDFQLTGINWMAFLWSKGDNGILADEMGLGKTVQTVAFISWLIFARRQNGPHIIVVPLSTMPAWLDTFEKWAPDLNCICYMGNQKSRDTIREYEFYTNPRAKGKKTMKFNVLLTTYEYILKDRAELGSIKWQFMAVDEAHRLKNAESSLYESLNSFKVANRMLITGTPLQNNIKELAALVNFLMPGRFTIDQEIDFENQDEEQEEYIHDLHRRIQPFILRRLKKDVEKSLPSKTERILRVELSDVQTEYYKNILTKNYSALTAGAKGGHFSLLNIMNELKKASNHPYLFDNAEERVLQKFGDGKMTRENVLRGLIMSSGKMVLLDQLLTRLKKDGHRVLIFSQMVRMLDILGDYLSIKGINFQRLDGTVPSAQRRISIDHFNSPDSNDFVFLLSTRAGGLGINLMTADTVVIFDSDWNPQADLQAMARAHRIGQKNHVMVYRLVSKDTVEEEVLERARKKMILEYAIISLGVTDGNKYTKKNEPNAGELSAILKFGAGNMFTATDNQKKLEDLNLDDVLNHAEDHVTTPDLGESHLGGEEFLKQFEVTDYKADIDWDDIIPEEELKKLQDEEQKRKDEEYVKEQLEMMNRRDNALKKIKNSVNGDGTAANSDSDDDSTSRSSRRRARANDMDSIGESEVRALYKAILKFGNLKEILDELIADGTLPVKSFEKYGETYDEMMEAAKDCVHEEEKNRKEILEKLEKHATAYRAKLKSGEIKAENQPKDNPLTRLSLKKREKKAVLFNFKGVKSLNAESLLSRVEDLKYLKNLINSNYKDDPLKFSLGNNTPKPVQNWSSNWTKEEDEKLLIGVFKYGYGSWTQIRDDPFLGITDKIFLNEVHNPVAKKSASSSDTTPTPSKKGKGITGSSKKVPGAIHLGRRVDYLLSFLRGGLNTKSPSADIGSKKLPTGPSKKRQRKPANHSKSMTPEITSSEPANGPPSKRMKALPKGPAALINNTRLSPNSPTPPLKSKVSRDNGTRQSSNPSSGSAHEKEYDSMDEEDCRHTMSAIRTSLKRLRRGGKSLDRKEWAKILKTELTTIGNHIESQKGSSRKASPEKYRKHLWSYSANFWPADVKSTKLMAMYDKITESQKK
Sialic acid-binding Ig-like lectin 9 (Homo sapiens), sequence (Q9Y336 whole entry): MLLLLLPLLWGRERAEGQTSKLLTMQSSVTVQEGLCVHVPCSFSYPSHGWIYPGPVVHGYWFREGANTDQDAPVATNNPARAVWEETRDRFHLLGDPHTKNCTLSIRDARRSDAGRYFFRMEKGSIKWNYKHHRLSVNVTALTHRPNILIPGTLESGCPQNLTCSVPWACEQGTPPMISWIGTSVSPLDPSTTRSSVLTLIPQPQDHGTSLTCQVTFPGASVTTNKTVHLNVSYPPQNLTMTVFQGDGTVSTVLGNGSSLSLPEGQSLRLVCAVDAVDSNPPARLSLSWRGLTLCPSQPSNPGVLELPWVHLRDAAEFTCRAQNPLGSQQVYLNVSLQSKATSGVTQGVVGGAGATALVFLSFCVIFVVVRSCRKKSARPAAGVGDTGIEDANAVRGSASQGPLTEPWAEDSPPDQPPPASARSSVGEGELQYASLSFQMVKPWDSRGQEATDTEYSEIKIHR
Protein translocase subunit SecA (Escherichia coli (strain K12)), sequence (P10408 whole entry): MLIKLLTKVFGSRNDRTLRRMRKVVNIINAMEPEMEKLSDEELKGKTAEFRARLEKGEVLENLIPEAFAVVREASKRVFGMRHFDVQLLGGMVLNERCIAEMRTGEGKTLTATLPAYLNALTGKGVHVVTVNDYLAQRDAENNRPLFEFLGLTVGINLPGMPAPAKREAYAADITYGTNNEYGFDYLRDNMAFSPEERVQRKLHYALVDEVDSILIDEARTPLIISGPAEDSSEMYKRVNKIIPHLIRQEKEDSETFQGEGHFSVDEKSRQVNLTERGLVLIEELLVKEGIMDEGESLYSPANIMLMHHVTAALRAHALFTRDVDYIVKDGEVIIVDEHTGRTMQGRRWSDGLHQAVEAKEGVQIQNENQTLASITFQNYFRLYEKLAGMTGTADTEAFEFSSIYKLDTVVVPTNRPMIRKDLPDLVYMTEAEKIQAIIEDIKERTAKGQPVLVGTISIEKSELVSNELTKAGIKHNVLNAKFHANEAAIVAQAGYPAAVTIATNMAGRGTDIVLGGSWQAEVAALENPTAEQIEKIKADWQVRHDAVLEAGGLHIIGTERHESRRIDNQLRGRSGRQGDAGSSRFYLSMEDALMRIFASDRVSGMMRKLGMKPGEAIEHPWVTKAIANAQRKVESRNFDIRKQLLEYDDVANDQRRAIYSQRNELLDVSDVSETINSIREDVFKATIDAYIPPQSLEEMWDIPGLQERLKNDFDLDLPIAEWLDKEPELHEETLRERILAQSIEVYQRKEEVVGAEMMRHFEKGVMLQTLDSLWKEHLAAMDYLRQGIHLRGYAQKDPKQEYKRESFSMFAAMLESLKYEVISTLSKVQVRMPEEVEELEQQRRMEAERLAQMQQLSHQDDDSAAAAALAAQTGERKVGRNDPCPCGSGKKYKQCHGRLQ

On to `Cc1cccc(CN2C(=O)C[C@H]3[C@@H]2CCN3Cc2ccccn2)n1`, for which the Percent Effect in [1] was 0.959%; in assay [2], 22.1%; in assay [3], 3.98%; in assay [4] it was -1.08%; in the assay with Trypanosoma cruzi it was -1.13%; in assay [5] it was -1.83%. Besides, the Percent Effect in [6] was 12.8%; in the assay filed under Homo sapiens, -7.67%; in assay [7], -19.3%; in assay [8], -0.966%; in assay [9], 20%; in assay [10], -6.04%.
Consider `C[C@H]1C(=O)NC[C@H]2CN(Cc3ccccc3)C[C@H]21`, for which the Percent Effect in assay [1] is -1.35%; in [2] it was -1.3%; in assay [3] it was 0.819%; in assay [4], -0.437%; with Trypanosoma cruzi, 1.5%; in assay [5], -0.457%. The Percent Effect in assay [6] is -1.12%; in the assay listed under Homo sapiens, 13.9%; in assay [7], 5.59%; in [8], 4.83%; in assay [9], 0%; in [10], 0.883%.
For `Cc1noc(C)c1CN1CCO[C@H]2CNC[C@H]21`, the Percent Effect in assay [1] was -3.48%; in assay [2], 9.09%; in [3] it was 7.37%; in assay [4], -4.93%; in the assay on Trypanosoma cruzi, -4.19%; in assay [5] it was -2.02%. The Percent Effect in assay [6] was 20%; in the assay filed under Homo sapiens it was 8.41%; in [7], 2.96%; in assay [8], 0.526%; in assay [9], 7.69%; in [10], -4.21%.
Regarding `C[C@@H]1CN(Cc2ccsc2)C[C@]12CCN(Cc1cccnc1)C2=O`, the Percent Effect is -4.41% in assay [1]; 1.3% in assay [2]; -1.62% in [3]; 1.42% in [4]; -1.69% with Trypanosoma cruzi; 1.37% in assay [5]. In addition, the Percent Effect in [6] was -4.03%; in the assay listed under Homo sapiens, 25.2%; in assay [7], -6.36%; in [8], 0%; in assay [9], -10%; in [10], -0.115%.
As to `Cc1nn(C)c(N(C)C)c1CNC(C)Cc1c(F)cccc1F` (configuration not stated), the Percent Effect is -1.71% in assay [1]; 26% in [2]; 3.29% in [3]; 10.5% in assay [4]; 4.85% in the assay with Trypanosoma cruzi; 5.12% in assay [5]. For the same compound, the Percent Effect in assay [6] was 7.89%; in the assay filed under Homo sapiens, 5.28%; in assay [7], -17.2%; in assay [8], 6.86%; in assay [9] it was 23.5%; in assay [10] it was -9.67%.
`O=C1CC2(CCCNC2)C(=O)N1Cc1ccccc1` (configuration not stated): the Percent Effect in assay [1] is -1.32%; in assay [2], -16.9%; in assay [3], 1.23%; in assay [4], -1.16%; in the assay with Trypanosoma cruzi, -6.57%; in assay [5], 0.457%. Further, the Percent Effect was 16.4% in [6]; 15% in the assay filed under Homo sapiens; 2.48% in assay [7]; 2.9% in assay [8]; 0% in assay [9]; -9.23% in assay [10].
